High-throughput results (PubChem)
Only some compounds are listed: those with a hit (about 19% of all), similar ones and a draw of the others.
IL1B secr inh: blocks inflammasome-driven IL-1 beta release; THP-1 LPS/ATP IL-1B secretion, AlphaLISA, 16 h; hits give low values; activity change, % at 57.5 µM; actives 4.7% (n = 360,000); in the data active = activity change below about -50%; inconclusive = mostly about -30% to -49%
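Secreted IL-1B measured by AlphaLISA bead assay after 16 h compound exposure of THP-1 cells; compounds (final up to 57.5 uM) added 1 h before LPS (250 ng/mL) and ATP (1.25 mM) stimulation; lower signal means less secretion.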
HT1080 IDH1KD tx: toxicity to HT-1080 IDH1 knockdown cells (counter line). HT-1080 IDH1 knockdown viability, ATP luminescence, 48 h. Potency, µM (series often up to 46.1 µM), most hits filed as cytotoxic. actives 2% (n = 360,000). AID 686971
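Using the IDH1-knockdown HT-1080 line run in the same batch and compound series as the NT line, viability after 48 h at 37 °C was determined by CellTiter-Glo luminescence and expressed as % activity.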
uPA generation: cell surface uPA generation inhibition. actives 0.31% (n = 330,000). cell surface uPA generation assay, qHTS. AID 540303. Potency, µM (series often up to 38.3 µM), hits mostly inhibitors; active = well fitted inhibition curve with a large enough effect; inconclusive = small, poorly fitted or top-dose-only effect; inactive = no such curve, though single readings can be large or run the other way; tested in mouse RAW 264.7 cells; note: nearly all actives have a fitted effect of over 55% in size
DT40 TDP1 no CPT: qHTS for Inhibitors of human tyrosyl-DNA phosphodiesterase 1 (TDP1): qHTS in cells in absence of CPT | DT40 Tdp1-/- hTDP1 cells, no CPT, ATP luminescence, 48 h | Potency, µM (highest dose often 46.2 µM), most hits filed as inhibitors | actives 15% (n = 420,000) | AID 686978, 2013; note: nearly all actives have a fitted effect of over 55% in size
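Cells were dispensed at 400 per well, compounds added by pin tool, plates incubated ≥48 hr at 37 °C, then CellTiter-Glo added for 30 min at room temperature before luminescence reading. Line: DT40 Tdp1-/- complemented with hTDP1; camptothecin omitted.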
HT1080NT lethal: kills 2HG-producing HT-1080-NT fibrosarcoma cells. HT-1080-NT fibrosarcoma viability, CellTiter-Glo ATP luminescence, 48 h. Potency, µM (series often up to 46.1 µM), hits mostly cytotoxic. actives 1.6% (n = 360,000);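 note: NT is the 2HG producing partner of a matched IDH1 knockdown line; nearly all actives have a fitted effect of over 55% in size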
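Viability of the 2HG-overproducing fibrosarcoma line after 48 hours of compound exposure at 37 degrees C was determined by luminescence with CellTiter-Glo, and concentration-effect curves were then fitted and categorized.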
DT40 TDP1 CPT: growth inhibition of DT40 Tdp1-/-;hTDP1 cells with camptothecin (screen for TDP1 inhibitors); chicken DT40 Tdp1-/-;hTDP1 cells + 20 nM CPT, ATP luminescence, 48 h; Potency, µM (top dose mostly 46.2 µM), most hits filed as inhibitors; actives 12% (n = 420,000); note: nearly all actives have a fitted effect of over 55% in size
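Chicken DT40 Tdp1-/- cells complemented with human TDP1, 400 cells/well, exposed to compounds plus 20 nM camptothecin for at least 48 h at 37 C; viability read as ATP content by CellTiter-Glo luminescence.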
Hits are given with their value; n = inactive; u = inconclusive; x = no result given. Unless noted, calls come from the whole dose curve; as a rule, active = well fitted curve in the direction sought with a large enough effect; inconclusive = small, poorly fitted or top-dose-only effect, or another doubt; inactive = no such curve, though single readings can be large; an effect the other way counts as inactive or inconclusive.

SMILES	IL1B secr inh	HT1080 IDH1KD tx	uPA generation	DT40 TDP1 no CPT	HT1080NT lethal	DT40 TDP1 CPT
CCOC(=O)CSc1nnc2n(C3CCCCC3)c(=O)c3c4c(sc3n12)CCCC4	n	n	x	u	n	u
CCOc1ccc(NC(=O)CN(C)C(=O)c2ccccc2CCc2ccccc2)cc1OCC	n	n	n	u	n	21µM
CC1(C)C2CCC1(C)C(OCCNCCOC(=O)Nc1ccccc1)C2 (stereo not drawn)	u	u	n	u	u	u
CS(=O)(=O)Nc1ccccc1C(=O)Nc1ccccc1Cl	n	n	n	n	n	n
CC(=O)c1ccc(NC(=O)c2nn(C)c3c2COc2ccccc2-3)cc1	x	x	x	u	x	15µM
C=CCC(NCc1ccccc1)c1ccc(Cl)cc1 (stereo not drawn)	n	n	n	13µM	n	u
O=S(=O)(c1ccc(Cl)cc1)N1CCN(c2ncnc3sccc23)CC1	u	u	u	5.8µM	u	6.51µM
S=c1sscc1-c1ccccc1	u	n	n	n	n	n
CCOC(=O)N1CCN(c2nnc(-c3ccc(C)cc3)c3ccccc23)CC1	-67	n	n	u	n	u
CCC(C)c1ccc(NC(=O)NCCN2CCCCC2)cc1 (stereo not drawn)	-52	u	n	n	u	u
Cc1c(C(=O)NCCO)sc2nc3n(c(=O)c12)CCC3	n	n	n	n	n	n
O=C(NCCCN1CCOCC1)c1c(F)c(F)c(F)c(F)c1F	n	n	n	n	n	n
COc1ccc(Nc2ncnc3c2nc2n3CCCCC2)cc1	x	x	x	u	x	n
Cc1c(C(=O)Nc2cccc(F)c2)sc2nc(-c3cc4ccccc4oc3=O)[nH]c(=O)c12	x	x	x	u	x	23µM
COc1cc2cnc(-c3ccccc3)c(C(=O)c3ccc(OCc4ccccc4)cc3)c2cc1OC	n	n	n	u	n	u
Cc1ccc(-n2nc3c(=O)n(CCCC(=O)NCc4ccccc4F)nc(C)c3c2C)cc1	u	n	n	u	n	u
COc1ccc(C2c3cc(OC)c(OC)cc3CC3C(=O)OCC32)cc1OC (stereo not drawn)	n	n	n	n	n	n
CCOc1ccccc1N(C)C(=O)c1cc(S(=O)(=O)NCc2ccc(C)cc2)ccc1F	x	x	x	21µM	x	18µM
O=C(c1cccc(F)c1)N1CCC2(CCCN(c3ccc(-c4ccccc4)cc3)C2)CC1	x	x	x	u	x	n
O=C(C1=NN[C@@H]2C(=O)N(Cc3ccccc3)C(=O)[C@H]12)c1ccc(F)cc1	x	n	n	u	n	n
CC1(C)Cc2c(C#N)c(SCC(=O)c3ccccc3)nc(N3CCOCC3)c2CS1	n	n	n	16.4µM	n	u
Cc1ccc(C(=O)Nc2cc(S(=O)(=O)N3CCOCC3)ccc2N2CCCC2)cc1	u	n	n	u	n	n
CCC(C(=O)Nc1ccc(S(=O)(=O)N2CCN(C)CC2)cc1)c1ccccc1 (stereo not drawn)	n	n	n	n	n	n
CC1CCN(S(=O)(=O)c2ccc3c(c2)C(=NO)c2cc(S(=O)(=O)N4CCC(C)CC4)ccc2-3)CC1	-89	2.6µM	n	0.73µM	1.5µM	0.65µM
O=[N+]([O-])c1cccc(COc2cccc(CN3CCCCC3)c2)c1	n	n	n	n	n	n
SMILES	IL1B secr inh	HT1080 IDH1KD tx	uPA generation	DT40 TDP1 no CPT	HT1080NT lethal	DT40 TDP1 CPT
CN(C)CCCNc1cc(O)c2ncccc2c1	x	x	4µM	x	x	x
COc1ccc(S(=O)(=O)N2CCN(C(=O)c3cc(-c4ccc(C)cc4)n[nH]3)CC2)cc1	-83	n	n	u	n	26µM
O=C(COC(=O)C12CC3CC(CC(O)(C3)C1)C2)Nc1ccc(Cl)c(S(=O)(=O)N2CCOCC2)c1	n	n	n	u	n	29.1µM
COc1cc(/C=C/[N+](=O)[O-])ccc1OC(=O)c1cc2ccccc2oc1=O	n	n	n	26µM	n	u
COC(=O)C1=CN(c2cccc(OCc3ccccc3)c2)C(N)=C(C#N)C1c1cccc(F)c1 (stereo not drawn)	n	n	x	23µM	n	13µM
Cn1ncc2c(Nc3ccc(O)cc3)nc(Cl)nc21	n	u	n	n	n	n
CC1CN(S(=O)(=O)c2cccc(C(=O)Nc3ccccc3N3CCOCC3)c2)CC(C)O1 (stereo not drawn)	n	n	n	u	n	u
O=C(COc1ccc(Cl)cc1)Nc1cccc(-c2ccc3nncn3n2)c1	n	n	n	16µM	n	n
COc1ccc(NC(=O)CN2c3cccc4cccc(c34)S2(=O)=O)cc1OC	n	n	x	7.3µM	n	u
Cc1ccccc1C(=O)N1CCN=C1SCc1ccc([N+](=O)[O-])cc1	-77	n	n	u	n	n
CCOC(=O)N1CCN(C(=O)CN(c2cccc(Cl)c2)S(=O)(=O)c2ccccc2)CC1	x	x	x	u	x	n
CCCN(CCC)CCCNC(=O)c1cc2cc3ccc(OC)cc3nc2o1	-78	n	n	n	u	u
COc1cccc2sc(N3CCN(C(=O)CCS(=O)(=O)c4ccc(F)cc4)CC3)nc12	x	x	x	7.3µM	x	5.8µM
CC(=O)c1cccc(N(C(=O)CNC(=O)c2ccco2)C(C(=O)NCc2ccco2)c2ccccc2)c1 (stereo not drawn)	n	n	n	n	n	n
COc1ccc(O)c(/C=N\NC(=O)CCn2nnc3ccccc32)c1	n	u	n	23µM	u	u
CN(C)c1ccc(/C=C(\C#N)c2nc3ccccc3c(=O)[nH]2)cc1	x	x	x	n	x	n
CC1(OC(=O)C2CCCC2)C(=O)C=C2C=C(c3ccsc3)N(Cc3ccc4c(c3)OCO4)C=C2C1=O (stereo not drawn)	n	n	n	u	n	u
COc1ccccc1CNC(=O)CCC(=O)N1Cc2ccccc2Oc2ncccc21	x	x	x	n	x	u
NC(=O)c1cccc(-c2cnc(N)c(C(=O)c3cccnc3)n2)c1	-95	n	n	9.2µM	n	2.3µM
Cc1ccc(NC(=O)COc2ccccc2C=O)cc1Cl	n	n	n	n	n	n
Cc1nc(Br)c(Br)n1Cc1ccccc1	n	u	x	21µM	n	u
COC(=O)CSc1nc2ccc(NC(=O)c3ccccc3C(=O)N3CCOCC3)cc2s1	-64.8	n	n	n	n	n
COc1cccc(C(=O)/C=C/Nc2ccc(S(=O)(=O)Nc3cccc(C(C)=O)c3)cc2)c1	n	n	n	16µM	n	18µM
Fc1ccc(CNc2ncnc3onc(-c4ccc(F)cc4)c23)cc1	x	x	x	23µM	x	18µM
